Assay results taken from ChEMBL document CHEMBL4513216, “Probing the Open Global Health Chemical Diversity Library for Multistage-Active Starting Points for Next-Generation Antimalarials” (ACS Infect Dis, 2020).
Hit rate of the full screen: of about 65,000 compounds, about 2,100 (3.2%) showed an effect of 50% or more. The median lay at about -52%. The sample as a whole holds a higher share of strong results than the screen did.

The compounds below were run on Plasmodium falciparum (assay: Screen against P. falciparum Asexual Blood Stage (ABS), at 5uM). Details: tested at 5 uM.
Type: functional, Dd2

Row | Structure (SMILES) | INHIBITION
1 | Fc1ccc(C2(CNC3=NCCN3)CCCC2)cc1 | 83.5%
2 | Cc1noc(C)c1CN1CC[C@@H]2O[C@H](COCC3CC3)CC[C@@H]21 | -4.95%
3 | CCN1C[C@H]2CCN(Cc3ccncc3)C(=O)[C@@H]2C1 | -66.4%
4 | c1ccc(CO[C@H]2CO[C@@]3(CCN(Cc4ccoc4)C3)C2)nc1 | 14.1%
5 | c1ccc2c(c1)CCC21CN(CCc2ccncc2)CCO1 (centres undefined) | -30.5%
6 | COCCc1ncc(CN2CCCC(C(=O)c3ccccc3)C2)cn1 (centres undefined) | -145%
7 | CC(C)CN1CCCC2(CCN(c3ccc(C#N)cn3)C2)C1 (centres undefined) | 9.73%
8 | CN1CCN(S(=O)(=O)c2ccc(Cl)c(Cl)c2)c2cnccc21 | 89.6%
9 | CC1CCCCN1C(=O)c1coc(COc2cccc3cnccc23)n1 (centres undefined) | 86.5%
10 | CC(C)OCCNC1(c2ccc(F)cc2)CCOCC1 | 34.8%
11 | Cc1cc(NC(=O)NC2CCN(C(C)C)CC2)c2ncccc2c1 | 79.7%
12 | CCOc1ccc(Br)cc1C1CCCCN1 (centres undefined) | 78.2%
13 | CCn1cc(CN2CCCN(C(=O)Cc3cccs3)CC2)cn1 | -85.9%
14 | Cc1cc(CN2CC[C@H]3C(=O)N(c4ccsc4)CCO[C@H]3C2)no1 | -34.2%
15 | Cc1ccc(CN2CC[C@@H]3[C@@H]2CCN3C(=O)Cc2cccs2)o1 | -34.3%
16 | Nc1cc(-c2cccc3c2CCNC3)ncn1 | -47.8%
17 | Cn1c(CN2CCCCC2)cc(=O)c(O)c1CN1CCCCC1 | 81.8%
18 | O=C1NCC[C@]12CN(Cc1ccncc1)C[C@H]2c1ccccc1 | -70.3%
19 | CC1(C)C(C(=O)NCCC2CN(Cc3c[nH]cn3)CCO2)C1(C)C (centres undefined) | -64.7%
20 | O[C@@]1(c2ccccn2)CC[C@H]2CN(Cc3ccccn3)C[C@H]21 | -89.9%
21 | CN1CCN(C[C@H]2CN3CC[C@H]2C[C@@H]3CNC(=O)c2ccco2)CC1 | -59.7%
22 | Cc1nc(CN(C)C)cc(N2CCCC(COc3ccc(F)cc3)C2)n1 (centres undefined) | 86.4%
23 | Cc1ccc(N2C[C@@H]3CN(Cc4ccoc4)CCO[C@@H]3C2)nn1 | -14.1%
24 | c1cncc(OC[C@]23COC[C@H]2CN(Cc2cccs2)C3)c1 | -51.7%
25 | c1cc(NC2CC3(CCN(Cc4cc[nH]n4)C3)C2)ncn1 (centres undefined) | -152%
26 | CC(C)n1[nH]c(=O)c2c1NC(=O)CSC2c1cccc(OCC(N)=O)c1 (centres undefined) | -96.5%
27 | c1cncc(COC[C@H]2CC[C@H]3[C@H](CCN3Cc3cccs3)O2)c1 | -174%
28 | CN(CCc1ccccc1)Cc1c(C2CC2)[nH]c2ncccc12 | -22.1%
29 | CC(=O)N1C[C@H]2CCCC(N3CCN(c4ncccn4)CC3)[C@H]2C1 (some centres undefined) | -104%
